ATXN viability: viability counter-screen for ATXN expression inhibitors; S2 cells (HEK-293 line with an ATXN2-luciferase reporter) viability, CellTiter-Fluor protease fluorescence, 24 h; Potency, µM (top dose mostly 56.7 µM), actives largely listed as cytotoxic; hit rate 0.49% among 400,000; AID 651635; note: potency is the fitted concentration of half-maximal effect; nearly all actives have a fitted effect of over 40% in size
ATXN2 expr inh: inhibitors of ATXN2 expression; HEK-293 ATXN2-luciferase reporter, luminescence, 24 h; Potency, µM (doses to about 57 µM), without a hit: at the highest dose activity change, negative = inhibition, most hits filed as inhibitors; hit rate 0.72% among 360,000; note: potency is the fitted concentration of half-maximal effect; % is set by controls: 0 for no effect and ±100 for the full control effect; nearly all actives have a fitted effect of over 55% in size
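ATXN2-luciferase reporter cells (luciferase flanked by upstream and downstream ATXN2 gene portions) were treated 24 h at 37 °C with compounds at up to 57 uM. SteadyGlo luminescence gave expression; GF-AFC fluorescence gave viability.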
TGFb inhibitor: inhibitors of TGF-b signaling. HepG2 CAGA-GFP TGF-b/SMAD3 reporter, GFP fluorescence, 18 h; TGF-beta stimulated, 500 pg/mL final. hit rate 1.2% among 410,000. Potency, µM (highest dose often 46.1 µM), inactives show at the highest dose activity, negative = inhibition, usual class: inhibitors; note: potency is the fitted concentration of half-maximal effect; % is set by controls: 0 for no effect and ±100 for the full control effect; nearly all actives have a fitted effect of over 65% in size
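Inhibition was scored as loss of TGF-beta-induced (500 pg/mL final, 18 hours, 37 degrees C) GFP in HEPG2 cells carrying a CAGA-GFP reporter, in DMEM with 1% FBS. Well GFP was summed per cell; Activity was normalised to unstimulated and stimulated DMSO wells, then concentration-response fitting.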
DRD3 antagonist: D3 dopamine receptor (human) antagonism; D3R cells, DiscoveRx beta-arrestin luminescence, antagonist mode; stronger effect = lower value; max response, negative = inhibition, %; hit rate 2.5% among 360,000; AID 652054; in the data active = max response below about -50%; inconclusive = no clear call, values can overlap the other calls; note: % is set by controls: 0 for no effect and ±100 for the full control effect
Target sequence (P35462 whole entry, looked up): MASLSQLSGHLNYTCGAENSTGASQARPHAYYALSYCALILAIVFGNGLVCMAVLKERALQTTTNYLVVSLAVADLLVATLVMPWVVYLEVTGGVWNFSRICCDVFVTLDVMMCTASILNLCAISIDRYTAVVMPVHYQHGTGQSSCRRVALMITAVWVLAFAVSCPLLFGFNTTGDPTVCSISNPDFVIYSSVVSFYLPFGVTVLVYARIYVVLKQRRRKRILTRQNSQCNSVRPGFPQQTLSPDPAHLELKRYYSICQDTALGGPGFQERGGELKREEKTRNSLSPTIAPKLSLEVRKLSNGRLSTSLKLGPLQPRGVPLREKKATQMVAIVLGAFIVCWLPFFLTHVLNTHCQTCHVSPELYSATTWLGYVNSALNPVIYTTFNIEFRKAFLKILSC
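Cells expressing the human receptor were seeded at 1500 cells/well, incubated overnight at 37 degrees C in 5% CO2, then exposed to library compounds with dopamine controls for 90 minutes at 37 degrees C before luminescent detection.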
HepG2 tox: kills HepG2 cells in TGF-b inhibitor counter-screen; HepG2 CAGA-GFP viability, ATP luminescence, 18 h; Potency, µM (series often up to 46.1 µM), for the others: at the top dose activity change, negative = cytotoxicity, hits mostly cytotoxic; hit rate 0.76% among 410,000; AID 588856; note: potency is the fitted concentration of half-maximal effect
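HepG2 CAGA-GFP cells (1000/well, DMEM with 1% FBS) received compound, then TGF-beta at 500 pg/mL final, and were incubated 18 hours at 37 degrees C. Viability was read by CellTiter-Glo luminescence. Media-only wells were set as complete cell-killing and DMSO as no toxicity.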
D3 ag: agonists of human D3 dopamine receptor; P35462; D3R DiscoveRx beta-arrestin cells, luminescence, 90 min; max activation, %; hit rate 0.58% among 410,000; in the data active = max activation above about 30%; note: 0% is about no effect
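Agonist-mode cell screen: cells plated at 1500/well and incubated overnight at 37 °C, then exposed to library compounds for 90 min at 37 °C. Detection reagent was added for 30–60 min at room temperature, and luminescence was read.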
* marks the source's active call; other numbers are inactive results; i = inactive; ? = inconclusive; · = no result shown; ! = not active in a repeat; [ ] = remark or other dose. Compounds with a hit are over-represented: about 4.7% of the library has one in this group of screens. Unless noted, calls come from the whole dose curve; as a rule, active = well fitted curve in the direction sought with a large enough effect; inconclusive = small, poorly fitted or top-dose-only effect, or another doubt; inactive = no such curve, though single readings can be large; an effect the other way counts as inactive or inconclusive.

SMILES | ATXN viability | ATXN2 expr inh | TGFb inhibitor | DRD3 antagonist | HepG2 tox | D3 ag
O=C(C1CCCCC1)N(Cc1cccnc1)c1nc2c(F)cc(F)cc2s1 | · | · | 22.4µM* | · | -35.8% | 2.3
O=S(=O)(Nc1ccc(Br)cc1)c1cccc2cccnc12 | i | -6.2% | 0.0% | -21.8 | -21.4% | 8.4
Cc1cc(C)c2nc(N(CCCN(C)C)C(=O)c3ccc(S(=O)(=O)N4CCCCCC4)cc3)sc2c1 | i | ? | 15.8µM* | -12.2 | -74.3% | -12.5
Cc1ccc(S(=O)(=O)N2CCN(c3nc(-c4ccc(CN5CCOCC5)s4)nc4ccccc34)CC2)cc1 | · | · | 3.7% | · | 2.9% | ·
S=C(NCCCN1CCOCC1)NN=C1c2ccccc2-c2ccccc21 | ? | · | ? | -70.6* | -26.3% | -17.8
COc1ccc(CCNC(=O)CCC(=O)Nc2ccc3nc(N4CCN(C)CC4)cc(C)c3c2)cc1OC | i | · | -8.1% | 0.0 | -26.6% | -4.4
NC1(C(=O)O)CCCC1 | · | · | -5.8% | · | -16.2% | ·
CC(C)(C)c1ccc(N/N=C(\C#N)S(=O)(=O)C(C)(C)C)cc1 | ? | -31.5% | ? | 10.0 | -43.4% | 4.2
Cc1ccc(OCc2n[nH]c(=S)n2-c2ccc(Cl)cc2)cc1 | i | -18.6% | -3.2% | -22.6 | -13.2% | -9.8
COc1ccccc1C(=O)N[C@@H]1c2ccccc2C2(CCN(Cc3ccc(C)o3)CC2)[C@H]1O | i | · | · | · | · | ·
CCN(CC)CCN(C)C(=O)c1ccc(-c2ccccc2)nc1N(C)C | i | · | · | · | · | ·
Cc1ccsc1/C=C/C1=Cc2c(sc(NC(=O)CSc3n[nH]c(N)n3)c2C#N)C(C)(C)C1 | i | ? | 10µM* | 4.9 | 12.6µM* | -14.8
COc1ccc(N2CCN(C(=O)Cn3nnc(-c4cccs4)n3)CC2)cc1 | i | -3.6% | -15.6% | -102.7* | 2.9% | 13.8
C#CCNC(=O)C1=C[C@H](c2ccc(Br)cc2)C[C@H](OCCCCO)O1 | i | -5.4% | -2.8% | ? | -1.0% | -30.4
COc1ccc(-c2oc3ncnc(NCCCN4CCOCC4)c3c2-c2ccc(OC)cc2)cc1 | ? | ? | -3.0% | -94.2* | -5.6% | -5.5
O=Nc1c(O)n(Cc2ccc(Cl)c(Cl)c2)c2ccccc12 | ? | ? | 0.0% | -0.7 | 12.6µM* | 3.7
CC1=CN2C(=N)/C(=C/c3ccco3)C(=O)N=C2S1 | i | 71.7% | -24.8% | -59.7* | -69.5% | -7.5
COc1ccc(CNCCC(c2ccc(OC(C)C)cc2)c2ccccc2OC)cc1 (stereo unspecified) | ? | 25.1µM* | ? | -25.4 | -79.5% | -18.3
COc1ccc(Br)cc1CNCc1c(C(=O)O)c(C)n(Cc2ccccc2C)c1C | i | 1.1% | -17.2% | · | -16.5% | -9.4
COc1ccc(C(=O)CSc2n[nH]c(-c3ccco3)n2)cc1 | i | -0.1% | 13.4% | -59.1* | -11.8% | 3.7
Cc1ccc(N(CC(=O)Nc2cccc(F)c2)S(=O)(=O)c2cccs2)cc1 | i | 7.4% | -1.9% | · | -12.7% | -8.9
Cc1cc(C(=O)OCC(=O)NCCc2ccccc2)c2ccccc2n1 | i | -1.9% | -1.3% | -13.6 | -12.7% | 50.8*
O=C(CCCl)NCc1ccccc1 | i | -1.7% | · | · | · | ·
COc1ccc(C(C[N+](=O)[O-])c2c(C)cc3ccccn23)cc1 (stereo unspecified) | i | -5.0%[11.3 µM] | 6.0% | -20.9 | 18.0% | -2.2
COc1cc2c(Nc3ccc(Br)cc3F)ncnc2cc1OCC1CCN(C)CC1 | i | 30.6µM*! | · | · | · | -10.9
SMILES | ATXN viability | ATXN2 expr inh | TGFb inhibitor | DRD3 antagonist | HepG2 tox | D3 ag
COc1ccccc1-c1noc(CCCC(=O)N2CCOCC2)n1 | i | · | 1.0% | -18.1 | 6.9% | 0.2
Cc1nc2ccc(S(=O)(=O)CCC(=O)Nc3ccc(C(C)C)cc3)cc2s1 | · | · | ? | · | -16.7% | 1.6
CO[C@@H](C(=O)N1Cc2[nH]nc(NC(=O)c3ccc(N4CCN(C)CC4)cc3)c2C1)c1ccccc1 | · | 27.3µM* | · | · | · | ·
C=C1SC(Nc2c(C)cc(C)cc2C)=NC12CCCCC2 | ? | -10.2% | ? | -54.4* | -24.8% | -24.5
O=c1n(Cc2ccccc2)nc2n1-c1cc(Cl)ccc1OC2 | i | 15.0% | ? | · | -2.4% | -2.4
CCNC(=S)N1CCN(c2ccc([N+](=O)[O-])cc2)CC1 | i | -15.5% | 9.6% | -5.4 | 1.3% | -1.9
CCCCNC(=O)CSc1nc2cc3c(cc2c(=O)n1CCCC(=O)NCc1ccc(OC)cc1)OCO3 | · | · | -7.1% | · | 0.4% | 9.1
CC(=O)Nc1ccc(S(=O)(=O)Nc2cc(-c3cn4ccccc4n3)ccc2C)cc1 | ? | 3.5% | 8.7% | · | -21.8% | -3.4
O=C(CN(Cc1ccccc1)C1=NCCS1)c1ccc(Cl)cc1 | i | -25.1% | -10.1% | -63.6* | -39.1% | -12.4
C[C@H](NC(=O)C(C#N)=Cc1cccc(Br)n1)c1ccccc1 | · | 21.7µM* | · | · | · | ·
Cc1cc(-c2ccc(F)cc2)nc2cc(C(N)=O)nn12 | i | 0.3% | 5.3% | -75.9* | 6.5% | -16.3
CCOc1cccc(/C(O)=C2/C(=O)C(=O)N(CCOC)C2c2ccco2)c1 (stereo unspecified) | i | 0.2% | -1.9% | -55.0* | -15.2% | -1.0
O=C(CN1CCN(c2ccccn2)CC1)NCCc1ccccc1 | i | 7.3% | 33.3% | -2.9 | 7.0% | 4.7
Cc1cc(C(=O)Nc2cccc(-c3nc(CNC(=O)c4sc(C)nc4C)c(C)o3)c2)c(C)o1 | i | · | · | · | · | ·
CCc1cc(=O)oc2cc(C)c3c(-c4ccc(F)cc4)coc3c12 | i | 4.2% | 0.2% | · | -4.5% | 4.0
c1ccc(CN2CCN(CCN3CCn4c3nc3ccccc34)CC2)cc1 | i | -7.9% | 9.5% | -71.8* | -24.0% | 0.6
CC(Oc1ccc(F)cc1)C(=O)Nc1nc(-c2ccccn2)cs1 (stereo unspecified) | ? | 7.94µM* | ? | -69.2* | 10.0% | -12.0
Cc1ccccc1OCc1nc(-c2ccc(NC(=O)c3ccc4c(c3)OCO4)cc2)no1 | ? | ? | ? | -7.6 | 20µM* | 4.0
Cc1ccc2c(c1)COc1c3ccc(C(=O)O)cc3nn1-2 | i | 7.94µM* | 6.0% | -2.8 | -27.3% | 14.3
Cc1nc2ccn(Cc3ccco3)c(=O)c2cc1C(=O)NCc1ccc(Cl)cc1 | · | · | 10µM* | · | -19.8% | 1.2
Cc1cccc(CN2CCN(c3ccccn3)CC2)c1 | i | 2.8% | -4.4% | ? | -1.3% | 25.1

Compound activity: PubChem BioAssay, National Center for Advancing Translational Sciences (NCATS)
